Reference: PubChem BioAssay (Tox21)
Records with an inconclusive call do not appear. Values without a mark were called inactive. Active and inactive are the calls of the source. Calls follow the shape of the dose curve; as a rule, active = well fitted activation curve with a large enough effect in the signal ratio in the repeat runs (not every such curve was filed as active); inconclusive = weak or mixed curves, or effect the other way; inactive = flat fitted curve, though single readings scatter; the % refers to the signal ratio.

assay: qHTS assay to identify small molecule agonists of the endoplasmic reticulum stress response signaling pathway (AID 1159516); settings: ESRE-bla HeLa, ER stress beta-lactamase reporter, 5 h; series mostly up to 61 µM; activation: at the top concentration
Excerpt: National Center for Advancing Translational Sciences [NCATS]
NIH Chemical Genomics Center [NCGC]
U.S. Environmental Protection Agency [EPA]
National Institutes of Environmental Health Sciences [NIEHS]
National Toxicology Program [NTP]
U.S. Food and Drug Administration [FDA]
Endoplasmic Reticulum (ER) plays an important role in cellular signaling, protein folding/maturation, stress response, lipid biosynthesis, calcium storage and release etc. Under stress conditions, proteins in ER misfold or unfold, and leading to the expression of ER stress responsive genes. ER stress has been associated with a variety of pathophysiological conditions such as cancer, inflammation, neurodegenerative diseases, diabetes, ischemic heart disease etc. To identify the compounds that induce ER stress response, an ER stress reporter cell line, CellSensor ESRE-bla HeLa (Life Technologies, Carlsbad, CA) containing a beta-lactamase reporter gene under control of the Endoplasmic reticulum Stress Response Element (ESRE) was used to screen Tox21 10K compound library.
Tox21 Assay Protocol Summary:
ESRE-bla HeLa cells were dispensed at 1,500 cells/6 uL of assay medium per well into black wall/clear-bottom 1536-well plates using a Multidrop Combi (ThermoFisher Scientific, Waltham, MA) dispenser. After the assay plates were incubated at 37 C and 5% CO2 for an overnight, 23 nL of compounds dissolved in DMSO, positive controls or DMSO only was transferred to the assay plate by a Pintool station (Kalypsys, San Diego, CA). The assay plates were incubated at 37 C and 5% CO2 for 5 hr. One uL of LiveBLAzer B/G FRET substrate (Life Technologies) was added using a Flying Reagent Dispenser (Aurora Discovery, San Diego, CA) and the plates were incubated at room temperature for 2 hr. Fluorescence intensity (405 nm excitation, 460 nm and 530 nm emissions) was measured using an Envision plate reader (PerkinElmer, Shelton, CT).
% is scaled to controls: 0 for no effect and ±100 for the full control effect.

SMILES	outcome	activation
CCOP(=S)(OCC)Oc1cnc2ccccc2n1	inactive	–
CCCCCCCCCl	inactive	–
OCCN(CCO)CCO	inactive	–
c1cc2c3c(cccc3c1)CC2	inactive	–
O=[N+]([O-])c1ccc(Oc2ccc(Cl)cc2Cl)cc1	inactive	–
CC(C)C#N	–	3.9%
Cc1ccccc1O	inactive	–
O=NN1CCCC1	inactive	–
Cc1ccc(N)cc1Cl	inactive	–
CC(C)(C)C(O)(CCc1ccc(Cl)cc1)Cn1cncn1 (stereo not given)	inactive	–
O=c1[nH]c(=O)[nH]c(=O)[nH]1	inactive	–
ClCc1cccnc1	inactive	–
CN(C)N=O	inactive	–
C1CC2OC2CC1C1CO1 (stereo not given)	inactive	–
CC1C=[C-]C=C1.[C-]#[O+].[C-]#[O+].[C-]#[O+].[Mn]	inactive	–
CCOC(=O)c1ccccc1C(=O)OCC	inactive	–
Nc1ccc(Cc2ccc(N)cc2)cc1	inactive	–
O=C(NC(=O)c1c(F)cccc1F)Nc1cc(Cl)c(OC(F)(F)C(F)C(F)(F)F)cc1Cl (stereo not given)	inactive	–
COCCl	inactive	–
Cc1cc(Cl)ccc1O	inactive	–

SMILES	outcome	activation
CC(C)C1(C)N=C(c2nc3ccccc3cc2C(=O)O)NC1=O (stereo not given)	inactive	–
COC(=O)c1ccccc1N	inactive	–
O=NN1CCCCCCC1	inactive	–
C[C@]12CC[C@H]3[C@@H](CC[C@@]45O[C@@H]4C(O)=C(C#N)C[C@]35C)[C@@H]1CC[C@@H]2O	inactive	–
CCOP(=S)(OCC)SCCSCC	inactive	–
CC(C)NC(=O)N1CC(=O)N(c2cc(Cl)cc(Cl)c2)C1=O	inactive	–
CN=C=S	inactive	–
CN(C)[C@@H]1C(=O)C(C(N)=O)=C(O)[C@@]2(O)C(=O)C3=C(O)c4c(O)cccc4[C@@](C)(O)[C@H]3C[C@@H]12	–	-3.69%
C#CC(C)(C)NC(=O)c1cc(Cl)cc(Cl)c1	–	-0.0296% [at 78.8 µM]
O=S(=O)(c1ccc(O)cc1)c1ccc(O)cc1	inactive	–
CCCCCCCCCCCC#N	inactive	–
Nc1ccccc1C(=O)O	inactive	–
BrCCBr	inactive	–
Nc1c(Cl)c(Cl)nc(C(=O)O)c1Cl	inactive	–
Cc1cc(-c2cc(C)c(N)c(C)c2)cc(C)c1N	inactive	–
c1ccc2c(c1)oc1ccccc12	inactive	–
CCN(CC)c1ccccc1	inactive	–
Cn1cc(-c2ccccc2)c(=O)c(-c2cccc(C(F)(F)F)c2)c1	inactive	–
CCCN(CCC)N=O	inactive	–
[O-][Cl+2]([O-])O	inactive	–
